Measurements taken from PubChem BioAssay AID1578 (Sanford-Burnham Center for Chemical Genomics, 2009).
The whole screen tested about 290,000 compounds, of which about 3,000 (1%) were called active. No stated cut-off is given here; in the data, active means inhibition mostly above about 36% (no sharp cut-off); inactive means mostly below about 34%. Shown is part of a subset that was picked to be rich in actives.

test: inhibition of NOD1-driven NF-kB reporter – cell-based, luminescence, uHTS, primary screen (AID 1578); settings: NOD1-driven NF-kB luciferase reporter cells, at 4 µM, active compounds read high;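 further: HEK-293T reporter cells stimulated with the NOD1 agonist gamma-tri-DAP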

inhibition, inactive:
COc1cccc2c1OC1(C)CC2/C(=C(\C)O)C(=O)N1 (stereo not drawn) -20.8%
Cc1c(C(=O)N2CCOCC2)sc(NC(=O)c2ccc([N+](=O)[O-])cc2)c1C#N -2.6%
CCC/S(C)=N/S(=O)(=O)c1ccc(C)cc1 (stereo not drawn) -6.2%
OC(CNCCc1ccc(Cl)cc1)COc1cc(Cl)ccc1Cl (stereo not drawn) -10.1%
CCOC(=O)c1cccc(NC(=O)c2ccc3c(c2)OCO3)c1 -56.6%
O=C(NCc1ccc(F)cc1)N1CCN(S(=O)(=O)c2ccccc2F)CC1 -20.3%
COc1ccc(NC(=O)c2ccc(S(=O)(=O)N(C)C)cc2)cc1 -41.1%
NC1=NC(=O)/C(=C/c2cccc(F)c2)S1 -12%
COc1ccc2nc(SCC(=O)Nc3nccs3)[nH]c2c1 -39.1%
Cc1ccc(C(=O)/C=C/c2ccc(Br)cc2)o1 21%
CCOC(=O)COc1ccc2c(C)cc(=O)oc2c1C(=O)c1ccccc1 5.9%
CC(=O)c1cccc(NC(=O)CNC(=O)Cc2ccccc2)c1 19.8%
Cc1ccc(C(=O)CSc2nc(C)cc(=O)[nH]2)cc1 -3.4%
O=C(Nc1ccc(Cl)cc1)Nc1nnc(CSc2ccc(Cl)cc2)s1 -8.9%
O=c1cnc2ccccc2n1Cc1ccc(Br)cc1 -18.3%
COC(=O)c1cn(-c2ccccc2)nc1-c1ccccc1 -4.9%
CC1(c2ccccc2)CC(C)(C)N(C(=O)c2cc([N+](=O)[O-])cc([N+](=O)[O-])c2)c2ccccc21 (stereo not drawn) -2.3%
O=C(Nc1ccc(N2CCCCC2)cc1)c1cccnc1Cl -28%
O=C1NC(=O)/C(=C\c2ccc(OCc3cccc(C(=O)O)c3)c(Cl)c2)N1 -17.1%
Cc1ccc(SCC(=O)NC2CCCCCC2)cc1 -50.8%
Brc1ccc(C=Nc2ccc3c(c2)OCCOCCOCCO3)s1 -40.4%
CCOc1ccc(N(CC(=O)N2CCCCC2)S(=O)(=O)c2ccc(Cl)cc2)cc1 5.7%
COc1cc(/C=C2\C(=O)ON=C2c2ccccc2)cc(Br)c1O 13.8%
CCN(CC)NC(=O)Nc1ccccc1 1.7%
CCN(C(=O)Cn1c(=O)oc2ccccc21)c1cccc(C)c1 2.1%
CC(C)[C@@H](N)C(=O)N/N=C/c1ccc2ncccc2c1 -2%
CC(C)CCNC(=O)c1ccc2c(SCC(=O)O)c3c(nc2c1)CCC3 0.8%
O=C(Nc1ccc(N2CCN(C(=O)c3ccccc3)CC2)cc1)c1ccc2c(c1)OCCO2 31.2%
c1ccc(-c2noc(-c3ccc4c(c3)OCO4)n2)cc1 -47.3%
O=C(CN1C(=O)S/C(=C\c2cccs2)C1=O)Nc1ccc(O)cc1C(=O)O 38.9%
CC(C)(C)NC(=O)CN(C(=O)C1CSC(=O)C1)c1ccc2c(c1)OCCO2 (stereo not drawn) -20.5%
CCS(=O)CCSc1nc2ccccc2s1 (stereo not drawn) -10.5%
COc1ccc(-c2csc3ncnc(Cl)c23)cc1 -16.4%
Oc1ccccc1C1Nc2cccc3cccc(c23)N1 7.9%
CN(C(=S)NC(=O)/C=C/c1ccc(F)cc1)C1CCCCC1 -22.9%
O=C(O)c1ccc2c(=O)n3c(nc2c1)/C(=C/c1ccc(C(F)(F)F)cc1)CC3 1.9%
O=C(COC(=O)c1cncc(Br)c1)NCCC1=CCCCC1 -8.5%
CC1=CC(C)(C)N(C(=O)CN2C(=O)c3ccccc3C2=O)c2ccccc21 -18.1%
Cc1nc(SCc2ccc(O)c([N+](=O)[O-])c2)c([N+](=O)[O-])[nH]1 -13.5%
COC(=O)c1ccc(/C(O)=C(\C#N)c2nc3ccccc3s2)cc1 29.2%
CCCn1cccc(C(=O)Nc2ccc(OC)cc2)c1=O -3.2%
CC1(c2cc([N+](=O)[O-])cc([N+](=O)[O-])c2)CC(C)(C)N(C(=O)c2ccccc2)c2ccccc21 (stereo not drawn) 4.5%
CC(C)[C@H](NC(=O)[C@@H]1Cc2ccccc2CN1)C(=O)NC1CCCCC1 -12.1%
CCN1CCN(c2ccc(NC(=O)c3cnccn3)cc2)CC1 -37.5%
Cc1cc(C)c(C#N)c(SCc2nnc(-c3ccccc3[N+](=O)[O-])o2)n1 -26%
C=CCNC(=O)CN(c1ccc(F)c(Cl)c1)S(C)(=O)=O -17.3%
Cn1c(-c2csc(-c3ccccc3)n2)n[nH]c1=S -29.3%
O=C(C1=NN[C@@H]2C(=O)N(c3cccc(F)c3)C(=O)[C@H]12)c1ccc2ccccc2n1 -47%
Cc1cccc(NC(=S)NNc2ncc(C(F)(F)F)cc2Cl)c1 34.9%
O=C(Nc1ccc(Cl)cc1)c1sccc1-n1cccc1 -13%
CN(C)S(=O)(=O)N1CCC(Oc2cccc(C(=O)NC3CCOC3)c2)CC1 (stereo not drawn) -17.9%
CCCCn1c(SCC(=O)Nc2nnc(C)s2)nc2c1c(=O)n(C)c(=O)n2C 6.2%
O=C(N/N=C\c1cccc([N+](=O)[O-])c1O)C1COc2ccccc2O1 (stereo not drawn) -14.4%
CCOC(=O)C1C(=O)NC(c2ccccc2)=NC1c1cccc(Br)c1 (stereo not drawn) -36.5%
CCOC(=O)c1sc2ccccc2c1OC(=O)c1ccccc1OC 46.4%
COc1ccc(C)cc1Nc1n[n+](-c2ccccc2)c(-c2ccc(NC(C)=O)cc2)s1 -19%
O=C(CSc1cccc2cccnc12)OCC(=O)c1ccccc1 -30.2%
O=C(COc1ccc2c3c(c(=O)oc2c1)CCC3)Nc1ccc(CN2CCOCC2)cc1 -11.6%
O=C(CN(Cc1ccco1)C(=O)CNS(=O)(=O)c1ccc(F)cc1)NCCc1ccccc1 -27.1%
CC(=O)c1cc(C#N)c(NCc2ccccc2)nc1C -40.7%
Cc1ccccc1NC(=O)CSc1nc(N)c2c3c(sc2n1)CSC(C)(C)C3 -19.5%
CC(/C=C/c1ccccc1)=N\NC(=O)c1ccc(Br)cc1 43.7%
CCOC(=O)c1ccc(NC(=O)COc2ccc(S(=O)(=O)NC(C)(C)C)cc2)cc1 -33.5%
CCC(C)(C)NC(=S)Nc1ccccc1C -38.1%
CCn1c(O)c(N=NC(=O)c2cccs2)c2ccccc21 -38.2%
CCN(CC)C(=O)Oc1ccc2ccccc2c1Cl -86.7%
Cc1nnc(NC(=O)Nc2cccc(Cl)c2)s1 -14.6%
CN1CCCN(C(=O)/C=C/c2ccc(F)cc2)CC1 -22.5%
Cn1ccnc1SCC(=O)c1ccc([N+](=O)[O-])cc1 -21.2%
COc1ccc(C(=O)N/C(N)=N/c2nc3ccccc3o2)cc1 -46.2%
O=C(O)c1cccc(Nc2nc3ccccc3nc2NS(=O)(=O)c2cccs2)c1 -74.2%
CC1=CC(C)(C)N2C(=O)C3(C(C#N)=C(N)OC4=C3C(=O)CC(C)(C)C4)c3cc(C)cc1c32 (stereo not drawn) 13.2%
Nc1ccc(S(=O)(=O)c2ccc(Cl)cc2)cc1 4%
CC(=O)N1CCN=C1SCc1ccccc1Cl 1.2%
Cc1ccc(OCC(=O)N2CCc3ccccc3C2)cc1 4.6%
O=C(Nc1ccc(Br)cc1)c1cccc(N2C(=O)C3C4CCC(C4)C3C2=O)c1 (stereo not drawn) 11.1%
CN(C)S(=O)(=O)c1cccc(NC(=O)c2ccncc2)c1 -4.4%
COc1ccc(CC(=O)Oc2ccc(F)cc2)cc1 -9.7%
COc1ccccc1NC(=O)c1ccccc1Nc1ccccc1 -5.4%
O=C(CS(=O)(=O)c1cn(CC(=O)N2CCCC2)c2ccccc12)Nc1ccccc1 -8.1%

inhibition, active:
O=C(COC(=O)Cc1ccc(Br)cc1)NCc1ccc(F)cc1 48.2%
Oc1ccc2oc3c(c2c1/C=N/n1cnnc1)CCCC3 59.5%
Cc1ccc(Nc2nc(CSc3nnc(-c4cccnc4)n3-c3ccccc3C)cs2)cc1 87%
CCCCCCCN(C(=O)CCl)c1cccc(C)c1 57.4%
CCOc1ccc(NC(=O)CN(C)C(=O)CSC(C)C(=O)Nc2cc(C)on2)cc1OCC (stereo not drawn) 44.5%
O=C(/C=C/Nc1ccc(Br)cc1F)c1ccco1 53.7%
CCCc1nnc(NC(=O)CCC(=O)NC2CCCc3ccccc32)s1 (stereo not drawn) 89.6%
Cc1c(NC(N)=O)c(=O)n(-c2ccccc2)n1C 54.9%
Oc1ccc(N=Nc2ccc3c(c2)OCO3)c2ccccc12 109%
CC(C)(C)C(=O)Nc1cc2nn(-c3ccccc3)nc2cc1Cl 87.1%
Oc1[nH]c(N=C2N=c3ccccc3=N2)c2ccccc12 42.6%
O=C(Nc1nc2ccccc2[nH]1)c1cc2ccccc2o1 73.5%
O=[N+]([O-])c1cccc(-c2ccc(/C=N/Nc3nc(N4CCCCC4)nc(N4CCCCC4)n3)o2)c1 34.4%
